Data reported in PubChem BioAssay (EPA / NIEHS).
The source made the active and inactive calls. Rule for the calls: active = hit-call score of the fitted dose curve at least 0.9, where 1 is the maximum; inactive = score below 0.9.

Tests used:
[1] = ATG_EGR_CIS: Attagene CIS-FACTORIAL HepG2 Assay for human Early Growth Response 1 (EGR1) (AID 2282938); details: HepG2 Attagene CIS-FACTORIAL EGR reporter mRNA; actives raise or lower the signal
In short: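 Activity is taken as induction or loss of reporter mRNA versus DMSO, fitted bidirectionally. Transcripts from cis-regulated reporter units in transiently transfected HepG2 were measured after 24 h by RT-PCR with capillary electrophoresis.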

[2] = ATG_M_19_CIS: Attagene CIS-FACTORIAL HepG2 Assay for M19 Transcription Factor (Internal Marker) (AID 2282939); details: HepG2 Attagene CIS-FACTORIAL M19 internal marker reporter; actives raise or lower the signal
In short: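 In this multiplexed cell assay, transiently transfected HepG2 reporter units report endogenous transcription-factor activity; after 24 hours of treatment, labelled reporter cDNA fragments are quantified by capillary electrophoresis and fitted bidirectionally against DMSO.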

[3] = ATG_Ets_CIS: Attagene CIS-FACTORIAL HepG2 Assay for human Erythroblast Transformation Specific (ETS) (AID 2282941); details: HepG2 ETS cis-reporter transcription, actives raise or lower the signal
In short: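 Multiplexed reporter transcript profiling: HepG2, 24 h treatment, total RNA to cDNA, PCR, 6-FAM labelling, HpaI cut, capillary electrophoresis. Gain- or loss-of-signal fitted against DMSO.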

[4] = target: Hepatocyte nuclear factor 3-beta (Homo sapiens) (UniProt Q9Y261); experiment: ATG_FoxA2_CIS: Attagene CIS-FACTORIAL HepG2 Assay for human Forkhead box A2 (FOXA2) (AID 2282942); details: HepG2 cis-reporter transcription factor activity, 24 h; actives raise or lower the signal
In short: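 Reporter transcript induction is measured by fluorescence after capillary electrophoresis of RT-PCR products from HepG2 cells exposed 24 h. Cis-regulated reporter units report endogenous factor activity; curves fitted both directions against DMSO.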

[5] = ATG_FoxO_CIS: Attagene CIS-FACTORIAL HepG2 Assay for human Forkhead box O (FoxO) (AID 2282943); details: HepG2 Attagene cis-reporter, FoxO element, mRNA; actives raise or lower the signal
In short: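 Human hepatoma HepG2 cells carry transiently introduced reporter transcription units controlled by cis promoter elements. Chemical treatment lasted 24 h, and mRNA signal was compared with DMSO.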

[6] = ATG_GATA_CIS: Attagene CIS-FACTORIAL HepG2 Assay for human GATA Binding Protein (AID 2282944); details: HepG2 GATA cis-element reporter, Attagene multiplex mRNA; actives raise or lower the signal
In short: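 Measures endogenous transcription factor-driven reporter mRNA in HepG2 cells transiently carrying cis-regulated constructs. 24 h dosing; RNA via oligo(dT) reverse transcription, PCR, HpaI digestion, capillary electrophoresis; fitted relative to DMSO.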

[7] = ATG_GLI_CIS: Attagene CIS-FACTORIAL HepG2 Assay for human Zinc Finger Protein GLI1 (AID 2282945); details: HepG2, Attagene cis-factorial reporter mRNA, GLI element; actives raise or lower the signal
In short: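 Bidirectional curve fits relative to DMSO, using reporter mRNA levels from RT-PCR plus capillary electrophoresis. Cells were HepG2 transiently carrying cis-regulated reporter constructs, harvested 24 h after dosing.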

[8] = target: Bile acid receptor (Homo sapiens) (UniProt Q96RI1); experiment: ATG_IR1_CIS: Attagene CIS-FACTORIAL HepG2 Assay for human Nuclear Receptor Subfamily 1 Group H Member 4 (NR1H4), IR1 submotif (AID 2282946); details: IR1 reporter transcription, actives raise or lower the signal
In short: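 HepG2 cells transiently transfected with multiplexed cis-element reporter units read endogenous transcription factor activity. After 24 h compound exposure, reporter mRNA was quantified by RT-PCR, fluorescent labelling, HpaI digestion and capillary electrophoresis; bidirectional fitting versus DMSO baseline.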

[9] = ATG_GRE_CIS: Attagene CIS-FACTORIAL HepG2 Assay for human Glucocorticoid Response Elements (GRE) (AID 2282947); details: HepG2 GRE cis-reporter, Attagene multiplex mRNA; actives raise or lower the signal
In short: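 Multiplexed cis-reporter mRNA induction, HepG2, 24 h post-dose. RT-PCR, FAM-labelled, HpaI-digested amplicons by CE. Bidirectional fit vs DMSO.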

Measured: AC50

Hepatocyte nuclear factor 3-beta (Homo sapiens), sequence (Q9Y261 whole entry, looked up): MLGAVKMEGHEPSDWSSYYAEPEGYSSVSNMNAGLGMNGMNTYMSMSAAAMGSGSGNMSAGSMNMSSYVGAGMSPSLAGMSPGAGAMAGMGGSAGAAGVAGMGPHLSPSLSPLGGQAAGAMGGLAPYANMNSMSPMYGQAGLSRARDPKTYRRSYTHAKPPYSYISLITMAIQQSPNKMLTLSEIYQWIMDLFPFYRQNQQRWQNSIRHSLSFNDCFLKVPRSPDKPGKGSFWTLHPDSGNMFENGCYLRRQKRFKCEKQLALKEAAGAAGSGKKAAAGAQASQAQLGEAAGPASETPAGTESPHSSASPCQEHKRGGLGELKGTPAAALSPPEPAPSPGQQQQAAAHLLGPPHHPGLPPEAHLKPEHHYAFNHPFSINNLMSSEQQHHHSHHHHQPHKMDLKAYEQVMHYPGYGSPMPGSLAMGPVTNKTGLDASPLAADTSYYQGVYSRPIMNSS
Bile acid receptor (Homo sapiens), sequence (Q96RI1 whole entry, looked up): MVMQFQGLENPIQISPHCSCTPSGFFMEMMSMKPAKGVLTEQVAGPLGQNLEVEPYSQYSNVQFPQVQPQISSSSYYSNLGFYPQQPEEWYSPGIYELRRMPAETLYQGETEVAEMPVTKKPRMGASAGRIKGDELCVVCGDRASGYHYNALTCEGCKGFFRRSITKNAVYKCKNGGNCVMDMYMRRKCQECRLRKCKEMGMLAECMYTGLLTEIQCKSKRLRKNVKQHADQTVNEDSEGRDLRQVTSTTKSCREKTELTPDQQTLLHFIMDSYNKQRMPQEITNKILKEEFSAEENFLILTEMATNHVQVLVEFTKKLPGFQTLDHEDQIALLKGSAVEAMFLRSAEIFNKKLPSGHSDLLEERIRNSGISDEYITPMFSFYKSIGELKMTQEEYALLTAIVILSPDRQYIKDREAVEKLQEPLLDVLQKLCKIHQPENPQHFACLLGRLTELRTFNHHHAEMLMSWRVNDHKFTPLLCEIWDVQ

CNC(=O)N(C)c1nc2ccccc2s1
active: [4] 26.8 µM
inactive: all other assays above

C=CC(=O)OCC(COC(=O)C=C)(COC(=O)C=C)COC(=O)C=C
active: [1] 8.31 µM | [3] 33.4 µM | [5] 8.71 µM | [8] 12.2 µM
inactive: all other assays above

O=S(=O)(C(Cl)(Cl)Cl)C(Cl)(Cl)Cl
active: [1] 17.3 µM | [7] 19.3 µM
inactive: all other assays above

CCOP(=S)(OCC)OP(=S)(OCC)OCC
inactive: all assays above

CC1(C)COP(Oc2ccccc2)OC1
not listed: [9]
inactive: all other assays above

Cc1ccccc1OP(=O)(Oc1ccccc1C)Oc1ccccc1C
inactive: all assays above

ClCc1ccccc1Cl
active: [9] 100 µM
inactive: all other assays above

C=CCOC(F)(C(F)(F)F)C(F)(F)F
inactive: all assays above

C=CC(Cl)CCl (stereo unspecified)
inactive: all assays above

CC1CC(=O)O1 (stereo unspecified)
not listed: [9]
inactive: all other assays above

CCCCOP(=O)(CCCC)OCCCC
inactive: all assays above

O=C(CCl)Nc1ccccc1
inactive: [3] | [4]
active: [1] 44.4 µM | [2] 167 µM | [5] 83.2 µM | [6] 161 µM | [7] 25.5 µM | [8] 54.4 µM | [9] 177 µM

Cc1ccc(CCl)cc1
inactive: all assays above

O=C(NC(=O)c1c(F)cccc1F)Nc1cc(Cl)c(OC(F)(F)C(F)C(F)(F)F)cc1Cl (stereo unspecified)
inactive: all assays above

C[CH2][Hg][S]c1ccccc1C(=O)O
active: [1] 3.71 µM | [3] 3.71 µM | [5] 2.29 µM | [6] 1.99 µM
inactive: all other assays above

Cl[C@H]1OCCO[C@@H]1Cl
inactive: all assays above

CCOP(=S)(OCC)O/N=C(\C#N)c1ccccc1
inactive: all assays above

ClCCCCl
inactive: all assays above

Clc1cnc(Oc2ccc(Oc3ncc(Cl)cc3Cl)cc2)c(Cl)c1
not listed: [9]
inactive: all other assays above

CCCCCCCCCCBr
inactive: all assays above

COCCl
inactive: all assays above

Brc1c(Br)c(Br)c(Oc2c(Br)c(Br)c(Br)c(Br)c2Br)c(Br)c1Br
inactive: all assays above

COP(=S)(OC)Oc1cc(Cl)c(I)cc1Cl
inactive: [2] | [4] | [7] | [8]
active: [1] 41.3 µM | [3] 39.9 µM | [5] 41.8 µM | [6] 46.2 µM | [9] 58.1 µM

CN(C)[C@@H]1C(=O)C(C(N)=O)=C(O)[C@@]2(O)C(=O)C3=C(O)c4c(O)ccc(Cl)c4[C@@](C)(O)[C@H]3C[C@@H]12
inactive: all assays above

CCCCCCCCCCCCN(C)C
active: [1] 53.9 µM | [5] 58.7 µM | [8] 47.8 µM
inactive: all other assays above

CCCCCCCCBr
inactive: all assays above
